Source: PubChem BioAssay (NCI)
The panel holds about 79,000 compounds, 15% with a hit somewhere; the sample as a whole holds those more often. Unmarked numbers belong to inactive results. Calls of active or inactive are those of the source. Cut-off read from the data, not from the text of the source: active = growth inhibition above about 70%; inactive = the rest.

Tests used:
[1] = NCI Yeast Anticancer Drug Screen. Data for the rad50 strain (AID 155);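 note: 0% = growth of vehicle-only cultures of the same strain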; details: S. cerevisiae rad50 strain growth inhibition, stronger effect = higher value
In short: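 Relative growth inhibition (compound vs vehicle) was measured in yeast with a defined repair-gene alteration.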

[2] = NCI Yeast Anticancer Drug Screen. Data for the mec2-1 strain (AID 157); details: S. cerevisiae mec2-1 strain, stronger effect = higher value
In short: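 Test agents were screened against the mec2-1 yeast strain, with defined DNA repair or cell cycle alteration. Growth was scored as inhibition against vehicle-only controls.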

[3] = NCI Yeast Anticancer Drug Screen. Data for the sgs1 mgt1 strain (AID 161);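 note: 0% = growth of cultures given vehicle only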; details: S. cerevisiae sgs1 mgt1 strain, stronger effect = higher value
In short: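 Inhibition of yeast growth, normalised to vehicle-treated controls, is reported for a strain bearing genetic alterations in DNA damage repair.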

[4] = NCI Yeast Anticancer Drug Screen. Data for the cln2 rad14 strain (AID 165);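 note: 0% = growth equal to vehicle treated cultures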; details: S. cerevisiae cln2 rad14 strain, stronger effect = higher value
In short: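 Growth of compound-exposed yeast (cln2 rad14 genotype) measured and expressed as inhibition relative to vehicle.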

[5] = NCI Yeast Anticancer Drug Screen. Data for the bub3 strain (AID 167); details: S. cerevisiae bub3 mutant strain, stronger effect = higher value
In short: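 Screening used yeast with an engineered genetic alteration affecting cell cycle control. Compound-exposed cultures were compared with vehicle cultures, and reduced growth was taken as inhibition.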

[6] = NCI Yeast Anticancer Drug Screen. Data for the mlh1 rad18 strain (AID 175); details: S. cerevisiae mlh1 rad18 strain growth inhibition, stronger effect = higher value
In short: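 In this whole-cell yeast screen, a strain with altered DNA damage repair is challenged with compound, and its growth is measured against matched vehicle-treated controls.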

[7] = at 5.0 µM (retest, dose inferred, filed as 0.5)
[8] = at 50.0 µM (retest, dose inferred, filed as 5.0)

Oc1c(Cl)cc(Cl)cc1Br
growth inhibition [1, 7]: -4%
growth inhibition [1, 8]: 83% (active)
growth inhibition ([1]; at 50.0 µM): 90.2% (active)
growth inhibition [2, 7]: 5%
growth inhibition [2, 8]: 96% (active)
growth inhibition ([2]; at 50.0 µM): 97.4% (active)
growth inhibition [3, 7]: 3%
growth inhibition [3, 8]: 72% (active)
growth inhibition ([3]; at 50.0 µM): 96.7% (active)
growth inhibition [4, 7]: 0%
growth inhibition [4, 8]: 91% (active)
growth inhibition ([4]; at 50.0 µM): 54.5%
growth inhibition [5, 7]: -7%
growth inhibition [5, 8]: 78% (active)
growth inhibition ([5]; at 50.0 µM): 84.7% (active)
growth inhibition [6, 7]: -2%
growth inhibition [6, 8]: 91% (active)
growth inhibition ([6]; at 50.0 µM): 88.1% (active)

CCC[CH2][Sn]([CH2]CCC)([O]C(=O)c1cccc(F)c1F)[O]C(=O)c1cccc(F)c1F
growth inhibition [1, 7]: 73% (active)
growth inhibition [1, 8]: 73% (active)
growth inhibition ([1]; at 50.0 µM): 86.6% (active)
growth inhibition [2, 7]: 62%
growth inhibition [2, 8]: 62%
growth inhibition ([2]; at 50.0 µM): 88% (active)
growth inhibition [3, 7]: 78% (active)
growth inhibition [3, 8]: 78% (active)
growth inhibition ([3]; at 50.0 µM): 86.5% (active)
growth inhibition [4, 7]: 55%
growth inhibition [4, 8]: 55%
growth inhibition ([4]; at 50.0 µM): 88.7% (active)
growth inhibition [5, 7]: 62%
growth inhibition [5, 8]: 62%
growth inhibition ([5]; at 50.0 µM): 87.9% (active)
growth inhibition [6, 7]: 67%
growth inhibition [6, 8]: 67%
growth inhibition ([6]; at 50.0 µM): 86.4% (active)

CC(=O)Oc1ccc(Cl)cc1Cc1cc(Cl)ccc1OC(C)=O
growth inhibition [1, 7]: 17%
growth inhibition [1, 8]: 85% (active)
growth inhibition ([1]; at 50.0 µM): 94.2% (active)
growth inhibition [2, 7]: -1%
growth inhibition [2, 8]: 93% (active)
growth inhibition ([2]; at 50.0 µM): 90.7% (active)
growth inhibition [3, 7]: 7%
growth inhibition [3, 8]: 83% (active)
growth inhibition ([3]; at 50.0 µM): 94.5% (active)
growth inhibition [4, 7]: -4%
growth inhibition [4, 8]: 94% (active)
growth inhibition ([4]; at 50.0 µM): 89.2% (active)
growth inhibition [5, 7]: -3%
growth inhibition [5, 8]: 88% (active)
growth inhibition ([5]; at 50.0 µM): 94.5% (active)
growth inhibition [6, 7]: 2%
growth inhibition [6, 8]: 94% (active)
growth inhibition ([6]; at 50.0 µM): 95.2% (active)

O=S(=O)(O)CNc1cc(Cl)cc(Cl)c1
growth inhibition [1, 7]: 34%
growth inhibition [1, 8]: 78% (active)
growth inhibition ([1]; at 50.0 µM): 13.9%
growth inhibition [2, 7]: 9%
growth inhibition [2, 8]: 28%
growth inhibition ([2]; at 50.0 µM): -5%
growth inhibition [3, 7]: 1%
growth inhibition [3, 8]: 17%
growth inhibition ([3]; at 50.0 µM): 2.3%
growth inhibition [4, 7]: 4%
growth inhibition [4, 8]: 16%
growth inhibition ([4]; at 50.0 µM): -53.4%
growth inhibition [5, 7]: 6%
growth inhibition [5, 8]: 85% (active)
growth inhibition ([5]; at 50.0 µM): 2.1%
growth inhibition [6, 7]: 8%
growth inhibition [6, 8]: 33%
growth inhibition ([6]; at 50.0 µM): 41.8%

CC(=O)Oc1cccc2c(OC(C)=O)cccc12
growth inhibition [1, 7]: -8%
growth inhibition [1, 8]: 87% (active)
growth inhibition ([1]; at 50.0 µM): 69.2%
growth inhibition [2, 7]: -19%
growth inhibition [2, 8]: 91% (active)
growth inhibition ([2]; at 50.0 µM): 39.8%
growth inhibition [3, 7]: -9%
growth inhibition [3, 8]: 53%
growth inhibition ([3]; at 50.0 µM): 70.8% (active)
growth inhibition [4, 7]: -8%
growth inhibition [4, 8]: 34%
growth inhibition ([4]; at 50.0 µM): 26.9%
growth inhibition [5, 7]: -32%
growth inhibition [5, 8]: 92% (active)
growth inhibition ([5]; at 50.0 µM): 58.2%
growth inhibition [6, 7]: -6%
growth inhibition [6, 8]: 89% (active)
growth inhibition ([6]; at 50.0 µM): 65.6%

O=S(=O)(CCNCCCCC1CCCCC1)SCCNCCCCC1CCCCC1
growth inhibition [1, 7]: 48%
growth inhibition [1, 8]: 99% (active)
growth inhibition ([1]; at 50.0 µM): 68.3%
growth inhibition [2, 7]: 3%
growth inhibition [2, 8]: 99% (active)
growth inhibition ([2]; at 50.0 µM): 49.1%
growth inhibition [3, 7]: 70% (active)
growth inhibition [3, 8]: 99% (active)
growth inhibition ([3]; at 50.0 µM): 55.1%
growth inhibition [4, 7]: 10%
growth inhibition [4, 8]: 99% (active)
growth inhibition ([4]; at 50.0 µM): 56.5%
growth inhibition [5, 7]: 16%
growth inhibition [5, 8]: 99% (active)
growth inhibition ([5]; at 50.0 µM): 98.8% (active)
growth inhibition [6, 7]: 38%
growth inhibition [6, 8]: 99% (active)
growth inhibition ([6]; at 50.0 µM): 47%

Nc1ccc(SCCCc2c(N)nc(N)nc2N)cc1
growth inhibition [1, 7]: -8%
growth inhibition [1, 8]: 4%
growth inhibition ([1]; at 50.0 µM): 57.5%
growth inhibition [2, 7]: 1%
growth inhibition [2, 8]: -8%
growth inhibition ([2]; at 50.0 µM): 92.2% (active)
growth inhibition [3, 7]: 27%
growth inhibition [3, 8]: 11%
growth inhibition ([3]; at 50.0 µM): 20.6%
growth inhibition [4, 7]: -16%
growth inhibition [4, 8]: -17%
growth inhibition ([4]; at 50.0 µM): 91.8% (active)
growth inhibition [5, 7]: -9%
growth inhibition [5, 8]: -12%
growth inhibition ([5]; at 50.0 µM): 95% (active)
growth inhibition [6, 7]: 6%
growth inhibition [6, 8]: 32%
growth inhibition ([6]; at 50.0 µM): 82.2% (active)

c1ccc(CN2CCC3(CC2)SSC2(CCN(Cc4ccccc4)CC2)SS3)cc1
growth inhibition [1, 7]: 0%
growth inhibition [1, 8]: 34%
growth inhibition ([1]; at 50.0 µM): 73.1% (active)
growth inhibition [2, 7]: 14%
growth inhibition [2, 8]: -3%
growth inhibition ([2]; at 50.0 µM): 24.4%
growth inhibition [3, 7]: 5%
growth inhibition [3, 8]: 35%
growth inhibition ([3]; at 50.0 µM): 30.9%
growth inhibition [4, 7]: 31%
growth inhibition [4, 8]: 21%
growth inhibition ([4]; at 50.0 µM): 29.8%
growth inhibition [5, 7]: 16%
growth inhibition [5, 8]: 18%
growth inhibition ([5]; at 50.0 µM): 42.2%
growth inhibition [6, 7]: 7%
growth inhibition [6, 8]: 19%
growth inhibition ([6]; at 50.0 µM): 45.9%

O=C(CC(=O)Nc1cccc(Cl)c1)NNCC(=O)Nc1nnc(-c2ccccc2)s1
growth inhibition [1, 7]: 8%
growth inhibition [1, 8]: 98% (active)
growth inhibition ([1]; at 50.0 µM): 8.5%
growth inhibition [2, 7]: 6%
growth inhibition [2, 8]: 99% (active)
growth inhibition ([2]; at 50.0 µM): 8.05%
growth inhibition [3, 7]: 11%
growth inhibition [3, 8]: 99% (active)
growth inhibition ([3]; at 50.0 µM): 0.65%
growth inhibition [4, 7]: 3%
growth inhibition [4, 8]: 98% (active)
growth inhibition ([4]; at 50.0 µM): 51.1%
growth inhibition [5, 7]: 7%
growth inhibition [5, 8]: 99% (active)
growth inhibition ([5]; at 50.0 µM): -3.45%
growth inhibition [6, 7]: 3%
growth inhibition [6, 8]: 98% (active)
growth inhibition ([6]; at 50.0 µM): 9.9%

CCCCCCCCCCCCNC(=O)C[n+]1cccc(C(=O)N(C)C)c1
growth inhibition [1, 7]: -5%
growth inhibition [1, 8]: 33%
growth inhibition ([1]; at 50.0 µM): 68.3%
growth inhibition [2, 7]: -24%
growth inhibition [2, 8]: -13%
growth inhibition ([2]; at 50.0 µM): 58%
growth inhibition [3, 7]: -17%
growth inhibition [3, 8]: 46%
growth inhibition ([3]; at 50.0 µM): 91.4% (active)
growth inhibition [4, 7]: -15%
growth inhibition [4, 8]: 13%
growth inhibition ([4]; at 50.0 µM): 24.6%
growth inhibition [5, 7]: -9%
growth inhibition [5, 8]: 21%
growth inhibition ([5]; at 50.0 µM): 3.35%
growth inhibition [6, 7]: 7%
growth inhibition [6, 8]: 44%
growth inhibition ([6]; at 50.0 µM): 53.4%
